G9a inh = inhibitors of human histone lysine methyltransferase G9a. AID 504332. G9a H3K9 monomethylation, AlphaScreen, 2 h. Q96KQ7. hit rate 8.8% among 350,000. Potency, µM (titrated, usually from 102 µM), without a hit: at the top dose activity, negative = inhibition, most hits filed as inhibitors; also: % is scaled to controls: 0 for no effect and ±100 for the full control effect; nearly all actives have a fitted effect of over 75% in size
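Chemiluminescent proximity detection of H3K9 monomethylation, read after 10 min bead incubation in the dark. Reaction: 20 nM G9a, 500 nM biotin-H3K9 peptide, 20 uM SAM cofactor, 2 h, room temperature, following 15 min enzyme-compound preincubation.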
BAZ2B inh = BAZ2B (human) inhibition | Potency, µM (top dose mostly 114 µM), inactives show at the top dose activity change, negative = inhibition, most hits filed as inhibitors | Q9UIF8 | hit rate 4.4% among 360,000 | AID 504333 | AlphaScreen BAZ2B-H3K14Ac peptide displacement; also: % is scaled to controls: 0 for no effect and ±100 for the full control effect; nearly all actives have a fitted effect of over 60% in size
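Inhibition is scored as reduced AlphaScreen emission. The BAZ2B/b-H3(5-23)K14Ac complex (50 nM each) in PBS pH 7.4, 0.01% Tween-20 meets compound (up to 110 uM) for 30 min at RT before bead addition.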
Sfp PPTase inh = Sfp phosphopantetheinyl transferase inhibition; Biochemical Sfp PPTase activity, qHTS; Potency, µM, inactives show largest response in the series, negative = inhibition, actives largely listed as inhibitors; hit rate 3.5% among 310,000;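 also: the enzyme is Sfp with the accession as filed and its product quenches rhodamine fluorescence; 0% = enzyme reaction without inhibitor and -100% = no enzyme wells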
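Sfp 15 nM + cpd, 15 min RT; start w/ rhodamine-CoA 5 uM, BHQ-2-YbbR 12.5 uM (final); 50 mM Hepes pH 7.6, 10 mM MgCl2, 0.01% NP-40, 0.01% BSA; read 525/598 nm at 0 and 30 min.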
HP1b binding inh = inhibitors of HP1-beta chromodomain binding to methylated histone tails | AlphaScreen HP1-beta / biotin-H3K9me3 peptide binding | P83916 | hit rate 0.56% among 390,000 | Potency, µM (top dose mostly 114 µM), for inactives: at the top dose activity change, negative = inhibition, hits mostly inhibitors; also: nearly all actives have a fitted effect of over 70% in size
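AlphaScreen: HP1-beta (50 nM) preformed 30 min with biotin-H3(1-18)K9me3 peptide (50 nM) in PBS pH 7.4, 0.01% Tween-20. Compound added for 30 min at RT, then streptavidin donor/nickel chelate acceptor beads (10 ug/mL) for 30 min.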
PLK1 PBD inh = blocks phosphopeptide binding to human PLK1 polo-box domain; Plk1 PBD binding of FITC phosphopeptide, fluorescence polarization; hit rate 2.8% among 360,000; Potency, µM, for inactives: max response, negative = inhibition, most hits filed as inhibitors; P53350; also: series mostly up to about 57 µM; % is scaled to controls: 0 for no effect and ±100 for the full control effect; nearly all actives have a fitted effect of over 65% in size
Target sequence (P53350 whole entry, looked up, the tested form may be a part): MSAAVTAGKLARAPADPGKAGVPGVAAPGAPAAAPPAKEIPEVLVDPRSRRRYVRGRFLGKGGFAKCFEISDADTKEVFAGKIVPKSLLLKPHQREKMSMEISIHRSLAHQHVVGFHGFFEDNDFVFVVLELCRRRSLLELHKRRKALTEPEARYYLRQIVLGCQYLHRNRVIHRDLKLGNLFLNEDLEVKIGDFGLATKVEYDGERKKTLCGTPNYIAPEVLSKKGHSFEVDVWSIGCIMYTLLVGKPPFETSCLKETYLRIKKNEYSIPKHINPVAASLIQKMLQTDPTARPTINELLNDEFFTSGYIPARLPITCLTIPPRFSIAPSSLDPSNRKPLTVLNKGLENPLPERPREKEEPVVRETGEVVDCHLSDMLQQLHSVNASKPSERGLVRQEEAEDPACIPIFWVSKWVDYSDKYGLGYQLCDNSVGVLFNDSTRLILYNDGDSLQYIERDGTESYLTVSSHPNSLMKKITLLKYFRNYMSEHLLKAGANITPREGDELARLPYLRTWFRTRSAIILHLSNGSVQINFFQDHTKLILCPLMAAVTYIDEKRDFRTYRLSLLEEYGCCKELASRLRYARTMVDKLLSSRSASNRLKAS
JMJD2A Tudor inh = blocks the human JMJD2A Tudor domain. O75164. AlphaScreen JMJD2A-Tudor / H3K4me3 peptide binding. Potency, µM (highest dose often 114 µM), for inactives: at the highest dose activity change, negative = inhibition, actives largely listed as inhibitors. hit rate 4.4% among 390,000. AID 504339; also: % is scaled to controls: 0 for no effect and ±100 for the full control effect; nearly all actives have a fitted effect of over 50% in size
Starred values were filed as active, the others as inactive; ? = inconclusive; / = not tested or not shown; [ ] = remark or other dose. A selection: hits, their analogues and other compounds. The true share with any hit is near 12%. Calls follow the shape of the dose curve; as a rule, active = well fitted curve in the direction sought with a large enough effect; inconclusive = small, poorly fitted or top-dose-only effect, or another doubt; inactive = no such curve, though single readings can be large; an effect the other way counts as inactive or inconclusive. Potency is read from the fitted curve at half-maximal effect.

SMILES	G9a inh	BAZ2B inh	Sfp PPTase inh	HP1b binding inh	PLK1 PBD inh	JMJD2A Tudor inh
Cc1cc(CNC(=O)c2ccc3c(c2)OCO3)c2ccccc2n1	35.5µM*	-33.3%	1.0%	42.6%	-9.4%	-5.4%
O=C1CC(/C=C/c2ccco2)=Nc2ccccc2N1	44.7µM*	-12.0%	-22.5%	17.1%	-21.6%	-28.6%
COc1cccc(N2CCN(C(=O)Cn3ncc4c3-c3ccccc3OC4)CC2)c1	2.3%[59 µM]	-22.4%	/	11.2%	/	-16.7%
Cc1cc(=O)oc2c(C)c(OCC(=O)N3CCN(c4cccc(Cl)c4)CC3)ccc12	3.0%	-10.8%[57.1 µM]	3.6%	8.8%[57 µM]	1.2%	-8.6%
CCS(=O)(=O)Nc1ccc(C(=O)CC2(O)C(=O)Nc3ccc(Br)cc32)cc1 (stereo unspecified)	-23.4%	-19.7%	11.4%	4.2%	21.2µM*	17.8%[11.4 µM]
Brc1ccc2[nH]c3c(c2c1)CCC3	?	50.1µM*	9.3%	-22.0%	-22.1%	?
Cc1cc(OCCCCn2ccnc2)cc(C)c1Cl	8.91µM*	?	-8.0%	-0.3%	-16.4%	?
CCN(CC)CCOc1c(Br)ccc2c1sc1nc3n(c(=O)c12)CCC3	50.1µM*	-8.8%	0.1%	23.1%	-7.0%	-16.2%
O=C(CN1CCN(S(=O)(=O)c2ccc(F)cc2)CC1)c1ccc(O)c(O)c1	20µM*	?	17.8µM*	18.0%	-13.9%	?
COc1ccc(NC(=O)c2ccc(NC(=O)CN(C)CC(=O)Nc3c(C)cccc3C)cc2)cc1	/	0.0%	11.1%	13.8%	-3.8%	-8.6%
O=C(/C=C/c1ccc(Br)cc1)NCCCn1ccnc1	/	-6.8%	4.5%	10.6%	-9.1%	-19.4%
CCOC(=O)N1CCC(Nc2c(NCCCN(CC)c3cccc(C)c3)c(=O)c2=O)CC1	50.1µM*	?	3.1%	-8.1%	-13.3%	?
O=C(COc1ccc(OCc2ccccc2)cc1)NN=C1CCCC1	24.9%	-26.2%	5.6%	-10.2%	-5.6%	9.2%
CC(=O)Nc1ccc(NC(=O)c2ccc(Cl)nc2)cc1	/	-39.0%	25.1%	36.7%	7.2%	3.5%
CCCc1ccc(OC(=O)c2sc3ncn(Cc4cccc(F)c4)c(=O)c3c2C)cc1	5.7%[59 µM]	15.6%	/	43.7%	/	30.1%
CCCS(=O)(=O)c1nc(S(=O)(=O)c2ccc(C)cc2)c(N2CC(C)OC(C)C2)s1 (stereo unspecified)	50.1µM*	-3.3%	2.7%	53.3%	-11.7%	-3.4%
O=S(=O)(Nc1cccc(-c2ccc(N3CCOCC3)nn2)c1)c1ccc(F)c(C(F)(F)F)c1	-2.7%[59 µM]	-7.2%	/	21.7%[57 µM]	/	-34.2%
O=C(O)CN1C(=O)/C(=C\c2cccc(OC(=O)c3ccco3)c2)SC1=S	1.0%	-9.3%	-9.4%	-6.4%	-20.7%	-23.8%
Cc1ccc(C)c(NS(=O)(=O)c2ccc(NC(=O)CSc3ccc(Cl)cc3)cc2)c1	-7.3%[59 µM]	-0.3%	6.9%	7.5%	23.8µM*	-24.4%
Cc1nc2cc(N3CCCCC3)c(NC(=O)c3ccncc3)cc2c(=O)n1Cc1ccccc1	7.8%[59 µM]	9.4%	13.4%	29.4%	-1.4%	-6.9%
Cc1cccc(NC(=S)NNc2cccc(Cl)c2)c1	31.6µM*	10µM*	-17.1%	10µM*	26.7µM*	56.2µM*
O=S(=O)(c1ccc(Cl)cc1)c1cc(O)ccc1O	44.7µM*	-24.8%	-17.1%	?	-12.3%	-24.0%
COC(=O)c1ccc2nc(C)cc(Nc3ccc(N(C)C)cc3)c2c1	50.1µM*	39.8µM*	-5.8%	-5.1%	1.1%	?
CCc1ccc(NC(=O)CSc2nnc(C)c(=O)n2N)cc1	/	4.1%	19.5%	31.0%	1.0%	0.8%
COc1ccc(/C(C)=N/NC(=O)c2nnn(-c3nonc3N)c2-c2ccccc2)cc1	50.1µM*	?	-22.0%	26.2%	-4.5%	-7.0%
SMILES	G9a inh	BAZ2B inh	Sfp PPTase inh	HP1b binding inh	PLK1 PBD inh	JMJD2A Tudor inh
CCN(C(=O)C1CCC(CNS(=O)(=O)c2cccc3nsnc23)CC1)c1ccccc1 (stereo unspecified)	-1.6%[59 µM]	?	/	-0.3%	/	-29.3%
Cc1cc(C)n(NC(=S)NC2CCCC2)c(=O)c1C#N	-2.4%	-14.2%	-3.4%	33.3%	-11.0%	11.2µM*
C[C@@H]1C(=O)N(S(=O)(=O)c2ccc([N+](=O)[O-])cc2)[C@H]1c1ccccc1	/	/	-21.0%	17.1%	/	-19.3%
FC(F)(F)c1ccc(Cl)c(NC(=S)NC2CC2)c1	26.9%[59 µM]	-0.2%	11.2%	49.9%	-11.4%	-10.7%
COc1ccc(CCNS(=O)(=O)c2cccc([N+](=O)[O-])c2)cc1OC	/	3.3%	16.7%	0.3%	-15.3%	-19.3%
O=C(/C=C/c1ccco1)c1ccc(O)cc1	?	?	22.4µM*	/	/	/
